Test results: PubChem BioAssay (NCI)
Where “and” joins values, the source holds several entries; their conditions need not be identical. Equal entries are not always repeated. Compounds without any hit were thinned out: in the full panel of roughly 83,000, 20% have a hit.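 Percent growth is the endpoint: 0 to 100 indicates growth inhibition (40 means 60% inhibition), 0 means no net growth, and negative values indicate cell death.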 The source holds several records for some structures; these can differ, active in one and inactive in another. Calls of active or inactive are those of the source. Rule for the calls: active = growth percent below 10; inactive = the rest.

test system: HL-60(TB) leukemia; assay: NCI-60 one-dose screen, 48 h (100 = growth as untreated, 0 = no growth, -100 = all killed); details: 10 µM unless noted

**Q.** How did the growth turn out when `CC(=O)Oc1ccc(C(c2ccc(OC(C)=O)cc2)c2ccccn2)cc1` was run?
**A.** 102% (inactive)

**Q.** `O=c1ssc(Cl)c1-c1ccccc1` was tested. Which growth did it give?
**A.** 48% (inactive)

**Q.** How did the growth turn out when `CCCCCCCCCCCCCCCC(=O)N1CCN(C)CC1` was run?
**A.** 47.3% (inactive)

**Q.** How did the growth turn out when `CNC(=O)c1cc(Oc2ccc3nc(NC(C)=O)sc3c2)ccn1` was run?
**A.** 98.9% (inactive)

**Q.** For `Nc1ccc(N=Nc2ccc(S(=O)(=O)O)cc2)cc1S(=O)(=O)O`, which growth is on record?
**A.** 98.5% (inactive) and 146% (inactive)

**Q.** Which growth does the source give for `CCN1CCC2(CC1)OC(c1ccccc1)C(c1ccccc1)O2` (centres undefined) here?
**A.** 103% (inactive)

**Q.** For `COC(=O)/C(CCC=C(C)C)=C1\[C@@H](OC(C)=O)C[C@@]2(C)[C@H]1C[C@@H](O)[C@H]1[C@@]3(C)CC[C@H](NCCCNCCCCNCCCN)[C@@H](C)[C@@H]3CC[C@@]12C`, which growth is on record?
**A.** 37.2% (inactive)

**Q.** How did the growth turn out when `COC(=O)[C@]12CC[C@@H](C)[C@H](C)[C@@H]1C1=CC[C@@H]3[C@@]4(C)C(c5cnco5)=C[C@@](C)(CO)C4=CC[C@@]3(C)[C@]1(C)CC2` was run?
**A.** 21.9% (inactive)

**Q.** `CN(C)Cc1ccccn1` was tested. Which growth did it give?
**A.** 108% (inactive)

**Q.** For `O=C(CSc1nccc(Nc2ccc(S(=O)(=O)Nc3ccccn3)cc2)n1)c1ccc(Cl)cc1`, which growth is on record?
**A.** 95.3% (inactive)

**Q.** How did the growth turn out when `CC(C)(C)[Si](C)(C)OC1[C@@H](O[Si](C)(C)C(C)(C)C)[C@@H](CNC(=O)NC(=O)C(F)(F)F)O[C@H]1n1cnc2c(NC(=O)Nc3ccccc3)ncnc21` (some centres undefined) was run?
**A.** -52.6% (active)

**Q.** How did the growth turn out when `CCOc1ccc(-c2nonc2NC(=O)c2cccc(C)c2)cc1OCC` was run?
**A.** 73% (inactive)

**Q.** Which growth does the source give for `COc1ccc2c(c1)sc1nc(-c3ccc(Br)cc3)cn12` here?
**A.** 80.7% (inactive)

**Q.** `O=C(Nc1ccc(I)cc1F)c1cc(Cl)ccc1O` was tested. Which growth did it give?
**A.** -44.3% (active)

**Q.** With `COc1ccc(C2=CC(c3ccc(Oc4ccnc5cc(Cl)ccc45)c(OC)c3)c3c(nc(OC)[nH]c3=O)N2)cc1` (centres undefined) as the compound, how does the growth read?
**A.** 85.7% (inactive)

**Q.** How did the growth turn out when `C=CCn1c(SCC(=O)Nc2ccc(C(=O)/C=C/c3ccc(Cl)cc3)cc2)nnc1-c1cc(-c2ccc(S(N)(=O)=O)cc2)nc2ccccc12` was run?
**A.** 75.7% (inactive)

**Q.** `O=[N+]([O-])c1cccc(N=C(Nc2cccc([N+](=O)[O-])c2)c2ccccc2)c1` was tested. Which growth did it give?
**A.** 102% (inactive)

**Q.** With `C=CC[Se]C(=O)Cc1c(C)n(C(=O)c2ccc(Cl)cc2)c2ccc(OC)cc12` as the compound, how does the growth read?
**A.** -53.3% (active)

**Q.** Which growth does the source give for `COc1cc(/C=C/C(=O)c2ccc(Nc3ncnc4cc(OC)c(OC)cc34)cc2)cc(OC)c1` here?
**A.** 94.2% (inactive)

**Q.** How did the growth turn out when `CC(=O)N[C@H](C(=O)N[C@@H](CCCNC(=N)N)C(=O)N[C@@H](CCCCN)C(=O)N[C@@H](CCCNC(=N)N)C(=O)N[C@]1(C)CCC/C=C\CCC[C@@](C)(C(=O)N[C@@H](CC(C)C)C(=O)N[C@@H](CC(C)C)C(=O)N[C@@H](CCC(N)=O)C(=O)N[C@@H](CCC(=O)O)C(=O)N[C@@H](CCCNC(=N)N)C(=O)N[C@@H](CCC(=O)O)C(=O)N[C@@H](CC(C)C)C(=O)N[C@H](C(=O)N[C@@H](CCC(=O)O)C(N)=O)C(C)C)NC(=O)[C@H](CCCNC(=N)N)NC(=O)[C@H](CC(C)C)NC1=O)C(C)C` was run?
**A.** 104% (inactive)

**Q.** `O=C(NNc1ccc(-c2ccccc2)nn1)c1ccccc1` was tested. Which growth did it give?
**A.** 98.8% (inactive)

**Q.** How did the growth turn out when `Cc1cc(OI)c(C(C)C)cc1-c1cc(C(C)C)c(OI)cc1C` was run?
**A.** 106% (inactive)

**Q.** How did the growth turn out when `O=C1c2c(c3c4ccc(Br)cc4oc3c3[nH]c4ccccc4c23)C(=O)N1O` was run?
**A.** 25% (inactive)

**Q.** For `COc1c(/C(C)=N/N=c2sc(C(C)=O)nn2-c2ccc(Cl)cc2)c(Oc2ccccc2)c(OC)c2occc12`, which growth is on record?
**A.** 102% (inactive) and 104% (inactive)

**Q.** `CCCCn1c(=O)[nH]c(N)c([C@@H]2c3c([nH]c(=O)n(CCCC)c3=O)Oc3ccc4ccccc4c32)c1=O` was tested. Which growth did it give?
**A.** 13.4% (inactive)

**Q.** How did the growth turn out when `O=c1[nH]c(=S)[nH]n1C(=S)n1[nH]c(=S)[nH]c1=O` was run?
**A.** 99.1% (inactive)

**Q.** How did the growth turn out when `COC(=O)c1ccc2[nH]c(O)c(C(=Nc3ccc(N(C)C(=O)CN4CCN(C)CC4)cc3)c3ccc(C)cc3)c2c1` was run?
**A.** -55.7% (active)

**Q.** For `O=C(Nc1ccccc1)OCC(CN1CCCCC1)OC(=O)Nc1ccccc1` (centres undefined), which growth is on record?
**A.** 69.3% (inactive) and 95% (inactive)

**Q.** `COc1cc(C(=O)n2nc(N3CCN(C)CC3)c3cc(N)ccc32)cc(OC)c1OC` was tested. Which growth did it give?
**A.** 1.68% (active)

**Q.** How did the growth turn out when `CCS/C(Nc1ccccc1)=C(\C#N)C(=O)N/N=C/c1ccc(Cl)cc1Cl` was run?
**A.** -31.4% (active)

**Q.** `COc1nccnn1` was tested. Which growth did it give?
**A.** 185% (inactive)

**Q.** For `Cc1ccc(S(N)(=O)=O)cc1Cl`, which growth is on record?
**A.** 79.8% (inactive)

**Q.** Which growth does the source give for `OC(c1cc(-c2ccc(C(F)(F)F)cc2)nc(C(F)(F)F)c1)C1CCCCN1` (centres undefined) here?
**A.** -47.6% (active) and -72.8% (active) and 36.6% (inactive)

**Q.** For `ClC(Cl)c1nc(-c2cccnc2)n2nc(-c3ccccc3)cc2n1`, which growth is on record?
**A.** 14.2% (inactive)

**Q.** With `OCc1nnn(-c2ccccc2)c1CO` as the compound, how does the growth read?
**A.** 89.1% (inactive)

**Q.** `CCCCCCCCCCCCSC(=NC)NC` was tested. Which growth did it give?
**A.** -37.6% (active) and 38.4% (inactive)

**Q.** How did the growth turn out when `COc1ccc(-c2oncc2-c2cc(OC)c3c(c2)OCO3)cc1` was run?
**A.** -6.72% (active)

**Q.** For `CCN(CC)c1ccc(N=O)cc1`, which growth is on record?
**A.** 33.1% (inactive)

**Q.** Which growth does the source give for `COCCn1c(Nc2ccc(C(=O)NO)cc2)nc2ccccc21` here?
**A.** 11.9% (inactive)
